# Laboratory results: PubChem BioAssay (NCATS)
# Records with an inconclusive call do not appear. Unmarked numbers belong to inactive results. Calls come from the whole dose curve; as a rule, active = well fitted inhibition curve with a large enough effect; inconclusive = small, poorly fitted or top-dose-only effect; inactive = flat fitted curve, though single readings scatter.
# Target: Calcium and integrin-binding protein 1 (Homo sapiens) (UniProt Q99828)
# Experiment: Primary qHTS for Identification of Calcium Integrin Binding Protein 1 (CIB1) Competitor (AID 1508620); note: top concentration of the series differs between compounds
# Conditions: CIB1-GST / FITC-alphaIIb peptide fluorescence polarization; series mostly up to 114 µM; activity change, negative = inhibition: at the top concentration
# Summary of the method: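 Fluorescence polarization competition: GST-tagged CIB1 (1 uM final) preincubated with compound 15 min at room temperature, then FITC-labelled alphaIIb peptide (100 nM final) added. After 15 min at room temperature, polarization read at Ex 480/Em 540.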
# % is set by controls: 0 for no effect and ±100 for the full control effect.
# Sequence of Calcium and integrin-binding protein 1 (Homo sapiens) (Q99828 whole entry, looked up): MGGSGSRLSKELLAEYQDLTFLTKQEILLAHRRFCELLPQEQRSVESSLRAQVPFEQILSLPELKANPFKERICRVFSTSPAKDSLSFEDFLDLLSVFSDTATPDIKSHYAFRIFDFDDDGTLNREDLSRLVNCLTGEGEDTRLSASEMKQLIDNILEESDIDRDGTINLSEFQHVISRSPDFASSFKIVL
row,SMILES,"activity change, negative = inhibition"
1,Cc1ccc(NS(=O)(=O)c2cccc(Cl)c2)cc1C,6.33%
2,O=[S+]([O-])(c1ccc2c(c1)OCCO2)N1CCN([S+](=O)([O-])c2ccccc2Br)CC1,-1.82%
3,O=C(Nc1nnc(-c2ccncc2)s1)Nc1ccc(Cl)cc1F,4.95%
4,Cc1cnc(-c2ccccc2C(C)C)nc1NCc1ccc(C#N)cc1,-3.47%
5,O=C(Nc1ccc(N2CCOCC2)c(F)c1)Nc1nnc(-c2ccncc2)s1,-7.05%
6,O=C(O)c1ccc2c(c1)C(=O)N([C@H](Cc1ccc(F)cc1)C(=O)O)C2=O,1.64%
7,Cc1nc2ccccn2c1C(O)(c1ccccc1)c1ccccc1,-0.997%
8,CC(=O)Nc1ccc(C(=O)Nc2ccc(-c3nc4ccccc4[nH]3)cc2)cc1,-5.06%
9,Cc1ccc(OCCn2c(CCNC(=O)c3cccc(NC(=O)OC(C)(C)C)c3)nc3ccccc32)cc1,8.04%
10,Cc1cc2c(s1)c1c(C)nn(Cc3ccc(F)cc3)c(=O)c1n2C,3.78%
11,COC(=O)c1cc2c(s1)c1cnn(Cc3ccccc3F)c(=O)c1n2C,4.03% [at 57.7 µM]
12,CCOc1ccc(CCNC(=O)c2cc3sccc3n2Cc2ccncc2)cc1OCC,-1.57%
13,O=C(Nc1ccc(Br)cc1)Nc1nnc(-c2ccncc2)s1,5.29%
14,N#Cc1c(-c2ccc(C(F)(F)F)cc2)no[n+]1[O-],-3.39%
15,CC(C)(C)OC(=O)NCCCNc1ncnc2ccc(-c3ccc4c(c3)OCO4)cc12,20.9%
16,COc1ccccc1-n1cnc2cc(C(=O)N3CCCCC3)ccc21,4.03%
17,COc1ccc(NC(=O)c2cccnc2C)cc1S(=O)(=O)Nc1ccc(Br)cc1,-1.18%
18,COc1ccc(CC(=O)Nc2ccc(S(=O)(=O)Nc3cc(C)on3)cc2)cc1OC,-10.3%
19,CCC(Nc1ncnc2ccc(-c3c(C)noc3C)cc12)c1ccccc1 (stereo not given),3.97%
20,O=C(O)c1ccc(O)c2ncc(NC3CCNCC3)cc12,-4.19%

row,SMILES,"activity change, negative = inhibition"
1,N#Cc1nc(NCCO)nc(Nc2ccccc2)n1,9.11%
2,CC(C)c1ccccc1SC1=NS(=O)(=O)c2ccccc21,-15.4%
3,Cc1cccc(Nc2nn3c(=O)c4ccccc4nc3s2)c1,3.52%
4,N#CC1=C(Nc2nc3ccccc3o2)OC2=C(C(=O)CCC2)C1c1[nH]ncc1Cl (stereo not given),-8.19%
5,COc1ccc(C2Nc3ccccc3C(=O)N2Cc2ccccc2)cc1COc1ccc(C)cc1 (stereo not given),1.29%
6,CC(C)(C)c1ccccc1Nc1nc(C#N)nc(NC2CCCC2)n1,8.08%
7,CCOc1ccc(CCNC(=O)c2cc3sccc3n2C)cc1OCC,-3.39%
8,Cc1cc2c(s1)c(C=O)c(C(=O)NCc1ccccc1F)n2C,-2.6%
9,CCOc1ccc(CCNC(=O)c2cc3ccccc3n2Cc2ccc(Cl)c(F)c2)cc1OCC,-0.838%
10,CCOC(=O)C1CCN(c2nc(-c3ccc(Br)cc3)cs2)CC1,-0.614%
11,O=C(O)c1ccc2c(c1)C(=O)N([C@H](Cc1c3ccccc3cc3ccccc13)C(=O)O)C2=O,-2.03%
12,N#CC1CCN(c2nc(-c3ccc(Br)cc3)cs2)CC1,1.95%
13,O=C1c2ccccc2C(=O)N1Cc1cccnc1,-0.263%
14,COc1ccc(NC(=O)CN2C(=O)N/C(=C\c3cccn3-c3ccc(C(=O)NC#N)cc3)C2=O)cc1,0.095%
15,Cc1ccc(-c2nccc(=O)n2CC(=O)N(C)C(C)c2ccco2)cc1 (stereo not given),-1.16%
16,CC(=O)NC(c1cc(F)c2cccnc2c1O)C1CC1 (stereo not given),-16.1%
17,COc1ccnc(NC(=S)N2CCN(c3cccc(Cl)c3Cl)CC2)c1,-16.1%
18,Cc1c(C(=O)OCC2CCCC2)[nH]c2c1C(=O)CC(c1ccco1)C2 (stereo not given),4.49%
19,CCOC(=O)c1ccc(-c2ccc3ncnc(NCc4ccc(C)o4)c3c2)o1,-7.91%
20,NC(=O)C1CCN(c2nc(-c3ccc(-c4ccccc4)cc3)cs2)CC1,2.07%
